Values without a mark were called inactive.
test system: Vero E6 infected with SARS-CoV-2; test: inhibition of SARS-CoV-2 cytopathic effect; higher = more antiviral protection, active = above 15; conditions: 100 nM; 48 h

Compound | inhibition of SARS-CoV-2 cytopathic effect
COc1ccnc(C[S+]([O-])c2nc3cc(OC(F)F)ccc3[nH]2)c1OC (stereo not given) [pantoprazole] | -4.09%
C=CC[C@]1(O)CC[C@H]2[C@@H]3CCC4=CCCC[C@@H]4[C@H]3CC[C@@]21C [allylestrenol] | 1.52%
C[C@H](/C=C/[C@H](C)C(C)(C)O)[C@H]1CC[C@H]2/C(=C/C=C3C[C@@H](O)C[C@H](O)C3)CCC[C@]12C [paricalcitol] | -0.2%
C/C(=N\Nc1nnc2c(n1)[nH]c1c(C)cccc12)c1ccccn1 | 1.94%
COC(=O)[C@H](c1ccccc1Cl)N1CCc2sccc2C1 [clopidogrel] | 1.82%
CC(=O)N[C@@H](CS)C(=O)O [acetylcysteine] | 3.98%
COc1ccc(N2CCOCC2)c2sc(NC(=O)N3CCC(C)(O)CC3)nc12 [tozadenant] | -0.04%
Cc1c(C)c2c(c(C)c1O)CC[C@@](C)(CCC[C@H](C)CCC[C@H](C)CCCC(C)C)O2 [vitamin-E] | 2.84%
COc1ccn2ncc(-c3nc4[nH]nc(NC(=O)c5ccc(F)cc5)c4cc3F)c2c1 | 0.38%
C[C@@H]1NC(=O)[C@@H]2CCCN2C(=O)[C@H](CC(N)=O)NC(=O)[C@@H]2CSSC[C@H](N)C(=O)N[C@H]3CSSC[C@H](NC1=O)C(=O)N[C@@H]([C@@H](C)O)C(=O)NCC(=O)N[C@H](C(=O)N[C@@H](Cc1ccc(O)cc1)C(=O)O)CSSC[C@H](NC(=O)[C@H](Cc1ccc(O)cc1)NC(=O)[C@H](CCC(=O)O)NC3=O)C(=O)N2 [linaclotide] | 1.75%
O=C(c1c2ccccc2cc2ccccc12)N1CCC(N2CCC[C@@H](C(=O)N3CCOCC3)C2)CC1 | -0.31%
CC(=O)NC[C@H]1CN(c2ccc(-c3ccc(CNCc4cnn[nH]4)cc3)c(F)c2)C(=O)O1 [radezolid] | 2.16%
CCN(CC)CCCCNc1ncc2cc(-c3c(Cl)cccc3Cl)c(NC(=O)NC(C)(C)C)nc2n1 | 2.1%
CC[C@H]1[C@@H](O)[C@@H]2[C@H](CC[C@]3(C)[C@@H]([C@H](C)CCOS(=O)(=O)O)CC[C@@H]23)[C@@]2(C)CC[C@@H](O)C[C@@H]12 | -0.03%
NCc1c[nH]c(=S)n1[C@H]1CCc2c(F)cc(F)cc2C1 [nepicastat] | 2.16%
CC(C)COC(=O)c1ccc(N)cc1 [isobutamben] | -1.06%
Cc1coc2c1C(=O)C(=O)c1c-2ccc2c(C)cccc12 [tanshinone-I] | 0.25%
CN[C@@H](C)C(=O)N[C@H](C(=O)N1CCC[C@H]1c1nc(C(=O)c2ccc(F)cc2)cs1)C1CCCCC1 | 0.97%
Cc1cccc(C)c1NC(=O)CC12CCCN1CCC2 [pilsicainide] | 4.31%
CC(=O)c1cc([N+](=O)[O-])c(Sc2ccc(F)cc2F)s1 | 0.23%

Compound | inhibition of SARS-CoV-2 cytopathic effect
CCOC(=S)SSC(=S)OCC [dixanthogen] | -1.47%
COc1cc(N)c(Cl)cc1C(=O)OCCCN1CCCCC1 | 3.25%
COc1ccc(CN(C(=O)[C@@H](N)Cc2c(C)cc(C(N)=O)cc2C)[C@@H](C)c2ncc(-c3ccccc3)[nH]2)cc1C(=O)O [eluxadoline] | 0.96%
CCOc1cc(C(C)(C)C)ccc1C1=N[C@@](C)(c2ccc(Cl)cc2)[C@@](C)(c2ccc(Cl)cc2)N1C(=O)N1CCN(CCCS(C)(=O)=O)CC1 | 1.86%
Cc1ccccc1-n1c(Cn2ncc3c(N)ncnc32)nc2cccc(C)c2c1=O | 0.62%
Cc1cccc(Nc2ccncc2S(=O)(=O)NC(=O)NC(C)C)c1 [torasemide] | -0.51%
CC(C)[C@H](CO)Nc1nc(Nc2cccc(Cl)c2)c2ncn(C(C)C)c2n1 [purvalanol-A] | -0.26%
CCn1cc(C(=O)O)c(=O)c2cc(F)c(N3CCN(C)CC3)cc21 [pefloxacin] | 2.84%
CCOC(=O)c1ncc2[nH]c3ccc(OCc4ccccc4)cc3c2c1COC | 0.32%
CC(C[N+](C)(C)C)OC(N)=O (stereo not given) [bethanechol] | -4.87%
COc1ccc(/C=C/C(=O)Nc2ccccc2C(=O)O)cc1OC [tranilast] | -1.22%
c1ccc(-c2oc3ncnc(NC[C@@H]4CCCO4)c3c2-c2ccccc2)cc1 | 0%
O=C(Nc1ccc([N+](=O)[O-])cc1O)Nc1ccccc1Br | -0.6%
C[C@]1(COc2ccc(N3CCC(Oc4ccc(OC(F)(F)F)cc4)CC3)cc2)Cn2cc([N+](=O)[O-])nc2O1 [delamanid] | -1.12%
CCc1c(-c2ccccc2)c(-c2ccccc2)nn1-c1ccccc1-c1cccc(OCC(=O)O)c1 | 0.2%
Nc1ncc2c(n1)CC(c1ccco1)CC2=O (stereo not given) | 2.68%
Nc1ncnc2c1c(-c1cnc3[nH]ccc3c1)nn2C1CCCC1 | 0.41%
CCCCC/C=C\C/C=C\C/C=C\C/C=C\CCCC(=O)Nc1ccc(O)cc1 | 3.11%
CCCC(C)NC(=O)c1ccc(Cl)c(Cl)c1 (stereo not given) | 1.26%
CC(C)C[C@@H](N)C1(c2ccc(Cl)cc2)CCC1 | -2.87%
